In PubChem BioAssay (EPA / NIEHS):
Records with an inconclusive call do not appear. The source made the active and inactive calls. How the source made its calls, unless noted: active means hit-call score of the fitted dose curve at least 0.9, where 1 is the maximum; inconclusive means response in the unintended direction; inactive means score below 0.9.

Tests used:
[1] = molecular target: Estrogen receptor (Homo sapiens) (UniProt P03372); assay: OT_ERa_GFPERaERE_0120: Odyssey Thera (OT) 2-hour HeLa Transcription Induction Assay for Estrogen Receptor (AID 2283382)
In short: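 Cells (human cervical HeLa) receive compound, incubate 2 hours, then are imaged for fluorescent reporter induction. Images are quantified by high content analysis, and activity is fitted as gain of signal against DMSO.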

[2] = molecular target: Bile acid receptor (Homo sapiens) (UniProt Q96RI1); assay: OT_FXR_FXRSRC1_0480: Odyssey Thera (OT) 8-hour HEK293T Protein-Complementation Assay for Farnesoid X receptor/SRC-1 Co-activator (AID 2283383)
In short: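 PCA, HEK293T, 8 h compound exposure; FXR–SRC-1 binding reconstitutes split reporter; fluorescence intensity; positive-direction fit vs DMSO.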

[3] = molecular target: Retinoic acid receptor RXR-alpha (Homo sapiens) (UniProt P19793); assay: OT_NURR1_NURR1RXRa_0480: Odyssey Thera (OT) 8-hour HEK293T Protein Complementation Assay for Nurr1/retinoid X receptor (RXR) (AID 2283385)
In short: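 Interaction of bait and prey reconstitutes a functional reporter, whose fluorescence was measured in HEK293T cells dosed with compound for 8 hours. Signal gain relative to DMSO defined the single endpoint.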

[4] = molecular target: Retinoic acid receptor RXR-alpha (Homo sapiens) (UniProt P19793); assay: OT_NURR1_NURR1RXRa_1440: Odyssey Thera (OT) 24-hour HEK293T Protein Complementation Assay for Nurr1/retinoid X receptor (RXR) (AID 2283386)
In short: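 Steps: fragment-tagged Nurr1 and RXRα expressed in HEK293T; compounds added; after 24 h, complemented reporter quantified by fluorescence intensity; signal increase over DMSO fitted as the single endpoint.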

[5] = molecular target: Peroxisome proliferator-activated receptor gamma (Homo sapiens) (UniProt P37231); assay: OT_PPARg_PPARgSRC1_0480: Odyssey Thera (OT) 8-hour Protein-Complementation Assay for Peroxisome Proliferator-activated Receptor Gamma / SRC-1 Co-activator (AID 2283387);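 further: nuclear to cytoplasmic split Venus YFP fluorescence ratio reporting PPARg SRC-1 interaction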
In short: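 Read-out: 488 nm N/C fluorescence ratio from complemented Venus YFP fragments, ≥350 cells per image, gain-of-signal fitted against DMSO baseline. Fusions of PPARg/SRC-1 with IFP1/IFP2 expressed transiently in HEK293T; compounds applied 8 h.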

[6] = molecular target: Peroxisome proliferator-activated receptor gamma (Homo sapiens) (UniProt P37231); assay: OT_PPARg_PPARgSRC1_1440: Odyssey Thera (OT) 24-hour Protein-Complementation Assay for Peroxisome Proliferator-activated Receptor Gamma/ SRC-1 Co-activator (AID 2283388);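 further: nuclear to cytoplasmic ratio of reconstituted Venus YFP fluorescence in fixed imaged cells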
In short: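 Protein-fragment complementation between PPARg and coactivator SRC-1 was measured by fluorescence imaging in transiently transfected HEK293T cells after 24 h treatment. Signal was quantified as N/C ratio in the 488 nm channel, with DMSO as negative control.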

[7] = molecular target: Bile acid receptor (Homo sapiens) (UniProt Q96RI1); assay: OT_FXR_FXRSRC1_1440: Odyssey Thera (OT) 24-hour HEK293T Protein-Complementation Assay for Farnesoid X receptor/SRC-1 Co-activator (AID 2283384)
In short: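 Measures ligand-driven FXR–SRC-1 co-activator recruitment in HEK293T via fragment complementation, fluorescence intensity at 24 h. DMSO served as negative control and baseline for gain-of-signal fitting.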

[8] = TOX21_p53_BLA_p2_viability: Viability Assessment in the Tox21 HCT-116 p53 Agonism Beta-lactamase Assay, Phase 2 (AID 2283591);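 further: compound exposure lasted 16 h at 37 °C; actives lower the ATP signal meaning cytotoxicity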
In short: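 Cytotoxicity readout: CellTiter-Glo ATP luminescence, 30 min at room temperature, after the beta-lactamase read. Cells were HCT116 exposed 16 h at 37C to compounds pin-transferred at 217-fold dilution from DMSO stocks.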

[9] = CEETOX_H295R_11DCORT: CeeTox H295R High-throughput Steroidogenesis Assay for 11-Deoxycortisol (11DCORT) (AID 2283432; active means hit-call score of the fitted dose curve at least 0.9, where 1 is the maximum; inactive means score below 0.9); details: actives raise or lower the signal
In short: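 H295R cells; 10 uM forskolin prestim 48 h; compound in 0.1% DMSO 48 h; media extracted with MTBE; 11-deoxycortisol by LC-MS/MS, 7-point standard curve; gain/loss vs DMSO baseline; viability by MTT in same wells.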

[10] = CEETOX_H295R_OHPREG: CeeTox H295R High-throughput Steroidogenesis Assay for OH-Pregnenolone (OHPREG) (AID 2283434; active means hit-call score of the fitted dose curve at least 0.9, where 1 is the maximum; inactive means score below 0.9); details: actives raise or lower the signal
In short: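 Secreted 17alpha-hydroxypregnenolone measured by HPLC-MS/MS after liquid-liquid extraction. Human adrenal H295R cells received 48 h forskolin (10 uM) stimulation before 48 h chemical exposure at 0.1% final DMSO; MTT viability in same wells; bidirectional fit against DMSO.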

[11] = CEETOX_H295R_OHPROG: CeeTox H295R High-throughput Steroidogenesis Assay for OH-Progesterone (OHPROG) (AID 2283435; active means hit-call score of the fitted dose curve at least 0.9, where 1 is the maximum; inactive means score below 0.9); details: actives raise or lower the signal
In short: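 Steps: seed H295R cells and adhere overnight; stimulate with 10 uM forskolin for 48 h; replace with chemical-containing medium (0.1% DMSO) for 48 h; extract medium with MTBE; quantify 17alpha-hydroxyprogesterone by reverse-phase C18 HPLC-MS/MS against a 7-point curve.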

[12] = CEETOX_H295R_ANDR: CeeTox H295R High-throughput Steroidogenesis Assay for Androstenedione (ANDR) (AID 2283436; active means hit-call score of the fitted dose curve at least 0.9, where 1 is the maximum; inactive means score below 0.9); details: actives raise or lower the signal
In short: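 Medium from 48 h chemical-treated H295R adrenal cells was extracted with MTBE and androstenedione measured by LC-MS/MS. Activity was fit in both directions relative to DMSO. Cytotoxic concentrations were re-tested after dilution until MTT viability reached ≥70%.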

[13] = CEETOX_H295R_CORTIC: CeeTox H295R High-throughput Steroidogenesis Assay for Corticosterone (CORTIC) (AID 2283437; active means hit-call score of the fitted dose curve at least 0.9, where 1 is the maximum; inactive means score below 0.9); details: actives raise or lower the signal
In short: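 Medium corticosterone was quantified by tandem mass spectrometry following 48 hours of chemical exposure (0.1% DMSO) in human H295R cells previously stimulated 48 hours with 10 uM forskolin. Viability checked by MTT; chemicals diluted and retested when viability fell below 70%.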

[14] = CEETOX_H295R_CORTISOL: CeeTox H295R High-throughput Steroidogenesis Assay for Cortisol (AID 2283438; active means hit-call score of the fitted dose curve at least 0.9, where 1 is the maximum; inactive means score below 0.9); details: actives raise or lower the signal
In short: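 Cortisol synthesis by H295R cells is measured 48 h after chemical dosing, following a 48 h stimulation with 10 uM forskolin. Hormone is extracted and quantified by HPLC-MS/MS, and activity is fitted bidirectionally against the DMSO control.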

[15] = CEETOX_H295R_DOC: CeeTox H295R High-throughput Steroidogenesis Assay for DOC (AID 2283439; active means hit-call score of the fitted dose curve at least 0.9, where 1 is the maximum; inactive means score below 0.9); details: actives raise or lower the signal
In short: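 Steps: seed H295R, adhere overnight; 10 uM forskolin 48 h; replace with chemical medium (0.1% DMSO) 48 h; collect medium, MTBE extraction, HPLC-MS/MS for DOC. Viability then checked by MTT; cytotoxic chemicals diluted until viability ≥70%.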

[16] = CEETOX_H295R_PROG: CeeTox H295R High-throughput Steroidogenesis Assay for Progesterone (PROG) (AID 2283442; active means hit-call score of the fitted dose curve at least 0.9, where 1 is the maximum; inactive means score below 0.9); details: actives raise or lower the signal
In short: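 Steps: seed H295R cells and let them adhere overnight; prime 48 h with 10 uM forskolin; dose with compound in DMSO at 0.1% final for 48 h; extract medium steroids with MTBE; measure progesterone by LC-MS/MS. MTT viability was run in the same wells.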

[17] = CEETOX_H295R_TESTO: CeeTox H295R High-throughput Steroidogenesis Assay for Testosterone (TESTO) (AID 2283457; active means hit-call score of the fitted dose curve at least 0.9, where 1 is the maximum; inactive means score below 0.9); details: actives raise or lower the signal
In short: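 H295R, passage ≤10, 48 h dosing; media extracted with MTBE → HPLC-MS/MS for testosterone; 7-pt standard curve sets LLOQ/ULOQ; bidirectional fit vs DMSO; MTT viability same wells.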

[18] = ATG_XTT_Cytotoxicity: Cytotoxicity Assessment in the Attagene TRANS-FACTORIAL HepG2 Assay (AID 2283584)
In short: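 Cells: human HepG2, transiently transfected with MRTU reporter constructs. Exposure 24 h. Readout: XTT, cell number. Baseline/neg ctrl DMSO; loss-of-signal scored.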

[19] = CEETOX_H295R_ESTRADIOL: CeeTox H295R High-throughput Steroidogenesis Assay for Estradiol (AID 2283440; active means hit-call score of the fitted dose curve at least 0.9, where 1 is the maximum; inactive means score below 0.9;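 further: estradiol secreted into medium quantified by LC-MS/MS after dansyl derivatisation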); details: actives raise or lower the signal
In short: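 Estradiol secreted into the medium was measured by tandem mass spectrometry after liquid-liquid extraction and dansylation. Human H295R cells had been forskolin-primed (10 uM, 48 h) before a 48 h chemical exposure with 0.1% DMSO.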

[20] = CEETOX_H295R_ESTRONE: CeeTox H295R High-throughput Steroidogenesis Assay for Estrone (AID 2283441; active means hit-call score of the fitted dose curve at least 0.9, where 1 is the maximum; inactive means score below 0.9); details: actives raise or lower the signal
In short: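 Estrone secreted into medium quantified by LC-MS/MS after dansyl chloride derivatization, following 48 h chemical exposure (0.1% DMSO final) of forskolin-prestimulated (10 uM, 48 h) H295R cells; gain or loss fitted against DMSO; MTT viability in same wells.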

Chain of Peroxisome proliferator-activated receptor gamma (Homo sapiens) (P37231 whole entry, looked up, the tested form may be a part): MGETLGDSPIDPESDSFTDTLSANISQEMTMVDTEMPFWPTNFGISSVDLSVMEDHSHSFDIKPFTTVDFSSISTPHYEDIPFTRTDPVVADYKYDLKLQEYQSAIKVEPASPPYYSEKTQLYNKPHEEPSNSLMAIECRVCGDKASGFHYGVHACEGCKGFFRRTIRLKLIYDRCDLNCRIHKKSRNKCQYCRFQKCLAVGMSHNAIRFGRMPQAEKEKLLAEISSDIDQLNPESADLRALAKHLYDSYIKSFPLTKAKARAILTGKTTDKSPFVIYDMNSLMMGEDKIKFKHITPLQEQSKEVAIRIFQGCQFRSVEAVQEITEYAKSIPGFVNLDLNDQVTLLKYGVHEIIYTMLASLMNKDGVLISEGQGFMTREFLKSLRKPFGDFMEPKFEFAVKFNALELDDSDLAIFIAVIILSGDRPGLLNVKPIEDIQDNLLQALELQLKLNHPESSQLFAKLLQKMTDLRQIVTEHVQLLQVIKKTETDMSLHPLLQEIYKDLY
Chain of Retinoic acid receptor RXR-alpha (Homo sapiens) (P19793 whole entry, looked up, the tested form may be a part): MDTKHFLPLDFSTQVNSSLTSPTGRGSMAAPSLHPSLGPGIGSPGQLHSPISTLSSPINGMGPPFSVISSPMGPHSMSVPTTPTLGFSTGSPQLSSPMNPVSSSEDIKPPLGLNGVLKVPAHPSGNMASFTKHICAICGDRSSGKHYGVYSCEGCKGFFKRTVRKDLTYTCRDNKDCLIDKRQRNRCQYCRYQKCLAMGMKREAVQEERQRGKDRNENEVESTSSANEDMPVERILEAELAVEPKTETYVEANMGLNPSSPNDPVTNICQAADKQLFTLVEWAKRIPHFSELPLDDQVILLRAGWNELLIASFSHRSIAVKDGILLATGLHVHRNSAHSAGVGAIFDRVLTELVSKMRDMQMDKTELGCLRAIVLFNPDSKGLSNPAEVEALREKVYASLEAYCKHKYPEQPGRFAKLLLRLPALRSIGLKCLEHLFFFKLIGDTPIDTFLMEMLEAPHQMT
Chain of Estrogen receptor (Homo sapiens) (P03372 whole entry, looked up): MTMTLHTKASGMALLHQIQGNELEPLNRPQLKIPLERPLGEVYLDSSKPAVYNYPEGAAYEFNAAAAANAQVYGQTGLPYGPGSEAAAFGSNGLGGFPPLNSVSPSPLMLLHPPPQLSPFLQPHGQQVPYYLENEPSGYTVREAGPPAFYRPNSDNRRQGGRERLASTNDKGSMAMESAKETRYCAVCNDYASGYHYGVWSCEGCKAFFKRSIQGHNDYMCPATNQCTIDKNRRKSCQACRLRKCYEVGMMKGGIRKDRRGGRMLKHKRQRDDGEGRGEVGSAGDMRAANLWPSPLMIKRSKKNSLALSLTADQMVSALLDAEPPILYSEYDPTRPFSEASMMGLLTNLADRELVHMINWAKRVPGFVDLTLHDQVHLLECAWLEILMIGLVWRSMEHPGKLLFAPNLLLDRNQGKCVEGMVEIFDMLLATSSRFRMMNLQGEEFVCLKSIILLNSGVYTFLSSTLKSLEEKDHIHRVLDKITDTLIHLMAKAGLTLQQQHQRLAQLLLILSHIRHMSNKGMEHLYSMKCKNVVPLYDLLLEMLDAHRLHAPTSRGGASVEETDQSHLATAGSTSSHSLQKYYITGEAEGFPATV
Chain of Bile acid receptor (Homo sapiens) (Q96RI1 whole entry, looked up, the tested form may be a part): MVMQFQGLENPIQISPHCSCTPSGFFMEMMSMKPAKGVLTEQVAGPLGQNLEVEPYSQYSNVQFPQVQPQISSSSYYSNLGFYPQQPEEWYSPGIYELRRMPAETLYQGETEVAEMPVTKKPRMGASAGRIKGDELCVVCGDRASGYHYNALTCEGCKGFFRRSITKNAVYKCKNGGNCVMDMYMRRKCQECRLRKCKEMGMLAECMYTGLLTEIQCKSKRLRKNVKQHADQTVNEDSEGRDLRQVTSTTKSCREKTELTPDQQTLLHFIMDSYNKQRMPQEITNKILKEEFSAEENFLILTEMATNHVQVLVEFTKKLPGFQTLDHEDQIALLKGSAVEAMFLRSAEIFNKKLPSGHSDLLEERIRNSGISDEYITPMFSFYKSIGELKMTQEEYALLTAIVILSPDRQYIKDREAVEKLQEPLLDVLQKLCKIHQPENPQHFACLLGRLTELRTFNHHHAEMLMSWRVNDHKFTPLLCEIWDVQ

Cc1cc(C)c(C)cc1C
outcome [1]: inactive
outcome [2]: inactive
outcome [3]: inactive
outcome [4]: inactive
outcome [5]: inactive
outcome [6]: inactive

c1ccc2c(c1)ccc1cc3c(ccc4ccccc43)cc12
outcome [1]: inactive
outcome [2]: inactive
outcome [7]: inactive
outcome [4]: inactive
outcome [8]: inactive

CCCCC/C=C\CCC=O
outcome [1]: inactive
outcome [3]: inactive
outcome [4]: inactive
outcome [5]: inactive
outcome [6]: inactive
outcome [9]: inactive
outcome [10]: inactive
outcome [11]: inactive
outcome [12]: inactive
outcome [13]: inactive
outcome [14]: inactive
outcome [15]: inactive
outcome [16]: inactive
outcome [17]: inactive
outcome [18]: inactive

CC(C)c1ccc2c(C(C)C)cc(C(C)C)c(S(=O)(=O)O)c2c1
outcome [1]: inactive
outcome [2]: inactive
outcome [3]: inactive
outcome [5]: inactive
outcome [6]: inactive
outcome [18]: inactive
outcome [8]: inactive

CCCCCCCCCCCCCOP(=O)(O)O
outcome [1]: inactive
outcome [3]: inactive
outcome [4]: inactive
outcome [5]: inactive
outcome [6]: inactive
outcome [9]: inactive
outcome [10]: inactive
outcome [11]: inactive
outcome [13]: inactive
outcome [14]: inactive
outcome [15]: inactive
outcome [19]: inactive
outcome [20]: inactive
outcome [16]: inactive
outcome [18]: inactive
outcome [8]: inactive

CCCCCCCC/C=C\CCCCCCCC(=O)O
outcome [1]: inactive
outcome [2]: inactive
outcome [5]: inactive
outcome [6]: inactive
outcome [18]: inactive
outcome [8]: inactive

CN(C)c1ccc(N=Nc2ccccc2C(=O)O)cc1
outcome [1]: inactive
outcome [3]: inactive
outcome [4]: inactive
outcome [5]: inactive
outcome [6]: inactive
outcome [18]: inactive
AC50 [8]: 75.8 µM (active)

CC(C)(C)c1ccc(-c2ccc(C(C)(C)C)cc2)cc1
outcome [1]: inactive
AC50 [2]: 33.5 µM (active)
AC50 [7]: 76.6 µM (active)
AC50 [3]: 85.6 µM (active)
AC50 [4]: 78.3 µM (active)
outcome [5]: inactive
outcome [6]: inactive

NC(CO)(CO)CO
outcome [1]: inactive
outcome [3]: inactive
outcome [4]: inactive
outcome [5]: inactive
outcome [6]: inactive
outcome [18]: inactive
outcome [8]: inactive

CC(C)c1ccc2cc(C(C)C)ccc2c1
outcome [1]: inactive
outcome [3]: inactive
AC50 [4]: 97.6 µM (active)
outcome [5]: inactive
outcome [6]: inactive
outcome [18]: inactive
